Values joined by “and” are separate entries in the source; they are usually repeats but may differ in a detail not shown here. Equal values may be shown once. A structure can be active in one record and inactive in another. Active and inactive are the calls of the source. The calls were made as follows: active = hit-call score of the fitted dose curve at least 0.9, where 1 is the maximum; inactive = score below 0.9.

In general, AC50 refers to the midpoint of the concentration-response curve, whichever way the signal moves.

Read-out in the experiment: Macrophage colony-stimulating factor (MCSF), CSF1 (gene 1435)
The experiment in a line: BSK_LPS_MCSF: BioMAP Diversity Plus: LPS Assay for Macrophage colony-stimulating factor (MCSF) Biomarker Activity (AID 2283083). The note with it: primary human HUVEC with PBMC; actives raise or lower the signal. As for the experimental part: BSK_LPS is a cell-based, multiplexed-readout assay that uses umbilical vein endothelium and peripheral blood mononuclear cells, a human vascular primary cell co-culture, with measurements taken at 24 hours after chemical dosing in a 96-well plate.BSK_LPS_MCSF is an assay component measured in the BSK_LPS assay. It measures M-CSF antibody related to regulation of gene expression using ELISA technology.Data from the assay component BSK_LPS_MCSF was analyzed into 1 assay endpoint. This assay endpoint, BSK_LPS_MCSF, was analyzed with bidirectional fitting relative to DMSO as the negative control and baseline of activity. Using a type of binding reporter, gain or loss-of-signal activity can be used to understand changes in the signaling as they relate to the gene CSF1. Furthermore, this assay endpoint can be referred to as a primary readout, because this assay has produced multiple assay endpoints where this one serves a signaling function. To generalize the intended target to other relatable targets, this assay endpoint is annotated to the cytokine intended target family, where the subfamily is colony stimulating factor.
The levels of cell surface (or secreted, indicated by the prefix "s") biomarker endpoints were measured by ELISA. Overt cytotoxicity to cells in confluent adherent cultures (all systems other than the BT system) was assessed by measuring total protein levels using sulforhodamine B (SRB) staining in parallel cultures at the time of biomarker measurements, indicated as SRB endpoints. For proliferation assays for adherent cell types, individual cell types are cultured at sub-confluence and relative cell numbers quantified by SRB staining at time points optimized for each system (48 h: 3C and CASM3C systems; 72 h: BT and HDF3CGF systems; 96 h: SAg system). SRB was performed by staining cells with 0.1% SRB after fixation with 10% TCA and reading wells at 560 nm.Viability and proliferation of PBMC (T cells) was quantified by Alamar Blue reduction for the SAg and BT systems. For PBMC viability (referred to as PBMC Cytotoxicity within the assay endpoint names), cells were plated (75,000/well in a 96-well plate) and then chemical samples added for 1 h before addition of activators, SEB and TSST-1 (20 ng/mL final concentration each). Cells were incubated for 90 h. Then, Alamar Blue (20 uL/well) (Invitrogen, Cat DAL1100) was added for 6 h, and the plates were read with a fluorescence microplate reader at 546/580 nm (excitation/emission). For PBMC proliferation, cells were plated and activated as above but incubated for only 16 h prior to addition of Alamar Blue. Plates were read after 6 h.
Regarding `FC(F)(F)C(F)(F)CNCC(F)(F)C(F)(F)F`, the result was inactive and the AC50 is 6.78 µM (active).

Take `FC(F)(F)C(F)(F)C(F)(F)N(C(F)(F)C(F)(F)C(F)(F)F)C(F)(F)C(F)(F)C(F)(F)F`: the result was inactive.

Regarding `O=C(O)C(F)(F)C(F)(F)F`, the result was inactive.

Turning to `O=C(Cl)C(F)(F)C(F)(F)C(F)(F)C(F)(F)C(F)(F)C(F)(F)C(F)(F)C(F)(F)F`, the outcome was inactive.

With `FC(F)(Br)C(F)(F)C(F)(F)C(F)(F)C(F)(F)C(F)(F)Br`, the outcome was inactive.

With `OCC(F)(F)C(F)(F)C(F)(F)F`, the outcome was inactive.

As for `O=C(O)C(F)(F)C(F)(F)C(F)(F)C(F)(F)C(F)(F)C(F)(F)C(F)(F)C(F)(F)Cl`, the outcome was inactive and the concentration at half-maximal activity (AC50) was 19.4 µM (active).

In the case of `O=C(O)C(F)(OC(F)(F)C(F)(OC(F)(F)C(F)(F)C(F)(F)F)C(F)(F)F)C(F)(F)F` (stereo not given), the result was inactive.

As for `CCCCCCCCCCCCCCCC[N+](C)(C)Cc1ccccc1`, the AC50 was 1.74 µM (active).

Take `FC(F)(F)C(F)(F)C(F)(F)C(F)(F)C(F)(F)CCI`: the outcome was inactive.

Regarding `N=C(N)C(F)(F)C(F)(F)C(F)(F)C(F)(F)C(F)(F)C(F)(F)C(F)(F)F`, the half-maximal activity concentration (AC50) was 47 µM (active) and the result was inactive.

Consider `C=C(C)C(=O)OCCC(F)(F)C(F)(F)C(F)(F)C(F)(F)C(F)(C(F)(F)F)C(F)(F)F`, for which the outcome was inactive.

For the compound `O=P(O)(O)OCCC(F)(F)C(F)(F)C(F)(F)C(F)(F)C(F)(F)C(F)(F)F`, the result was inactive.

As for `CC(CCl)OP(=O)(OC(C)CCl)OC(C)CCl` (stereo not given), the outcome was inactive.

`CCN(CC)c1ccc2c(C)cc(=O)oc2c1`: the outcome was inactive.

For the compound `O=S(=O)(OCC(F)F)C(F)(F)F`, the result was inactive.

As to `O=C(O)C(F)(F)C(F)(F)C(F)F`, the result was inactive.

For `CC(C)(C)C(=O)CC(=O)C(F)(F)C(F)(F)C(F)(F)F`, the outcome was inactive.

Regarding `OCCCC(F)(F)C(F)(F)C(F)(F)F`, the outcome was inactive.

`FC(F)(F)C(F)(F)C(F)(F)C(F)(F)C(F)(F)C(F)(F)C(F)(F)C(F)(F)CCS`: the result was inactive.

For the compound `C=CC(=O)OCC(F)(F)C(F)(F)C(F)(F)C(F)(F)COC(=O)C=C`, the AC50 is 21.4 µM (active) and 21.3 µM (active).

In the case of `CCCCCCOC(=O)c1ccccc1O`, the outcome was inactive.

With `O=C(O)C(F)(F)C(F)(F)OC(F)(F)F`, the result was inactive.

With `O[Si](c1ccccc1)(c1ccccc1)c1ccccc1`, the AC50 is 20 µM (active).

Take `C=C(C)C(=O)OCC(F)(F)C(F)(F)C(F)(F)C(F)(F)C(F)(F)C(F)(F)C(F)(F)F`: the outcome was inactive.

In the case of `O=C(O)C(F)(F)C(F)(F)C(F)(F)F`, the outcome was inactive.

Regarding `C=CC(F)(F)C(F)(F)C(F)(F)C(F)(F)C(F)(F)C(F)(F)C(F)(F)C(F)(F)C=C`, the outcome was inactive.

Take `CCCCCCCCC(F)(F)C(F)(F)C(F)(F)C(F)(F)C(F)(F)C(F)(F)F`: the result was inactive.

As to `FC(F)(F)C(F)(F)C(F)(F)CI`, the result was inactive.

For the compound `FC(F)(I)C(F)(F)C(F)(F)C(F)(F)I`, the outcome was inactive.

On to `CCCCOCCOCCOC(=O)CCCCC(=O)OCCOCCOCCCC`, for which the result was inactive.

For the compound `C=CC(F)(F)C(F)(F)C(F)(F)C(F)(F)C(F)(F)C(F)(F)C(F)(F)C(F)(F)F`, the result was inactive.

As to `O=C(O)C(F)(F)C(F)(F)C(F)(F)C(F)(F)C(F)(F)C(F)(F)C(F)(F)C(F)(F)C(F)(F)C(F)(F)C(F)(F)C(F)(F)F`, the AC50 is 20.4 µM (active) and 21.6 µM (active).

On to `FC(F)(F)C(F)(F)C(F)(F)C(F)(F)C(F)(F)C(F)(F)CC1CO1` (stereo not given), for which the result was inactive.

Regarding `CS(C)(=O)=O`, the result was inactive.

Turning to `CCCCCCC(C)OC(=O)CCCCC(=O)OC(C)CCCCCC` (stereo not given), the outcome was inactive.

In the case of `CCCCC(CC)COP(=O)(O)OCC(CC)CCCC` (stereo not given), the outcome was inactive.
